Test results as given in PubChem BioAssay (EPA / NIEHS).
Inconclusive results are not listed. The source made the active and inactive calls. Rule for the calls, unless noted: active = hit-call score of the fitted dose curve at least 0.9, where 1 is the maximum; inactive = score below 0.9.

Assays:
[1] = target: Nuclear respiratory factor 1 (Homo sapiens) (UniProt Q16656); experiment: ATG_NRF1_CIS: Attagene CIS-FACTORIAL HepG2 Assay for human Nuclear Respiratory Factor 1 (NRF1) Orphan Gene (AID 2282987); details: HepG2 NRF1 cis-element reporter, Attagene multiplex; actives raise or lower the signal
Summary of the method: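 Endogenous factor activity was captured via cis-element-driven reporter transcripts in HepG2 cells. Following 24 h chemical treatment, transcripts were quantified by RT-PCR and capillary electrophoresis.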

[2] = ATG_NFI_CIS: Attagene CIS-FACTORIAL HepG2 Assay for human Nuclear Factor I (NFI) (AID 2282989); details: HepG2 cis-regulatory reporter, NFI response element transcription; actives raise or lower the signal
Summary of the method: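 Cells: human liver HepG2, transiently transfected with promoter-regulated reporter transcription units. Exposure 24 h. Detection: fluorescent RT-PCR products separated by capillary electrophoresis, normalised to DMSO negative control.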

[3] = target: Myc proto-oncogene protein (Homo sapiens) (UniProt P01106); experiment: ATG_Myc_CIS: Attagene CIS-FACTORIAL HepG2 Assay for human Myelocytomatosis (Myc) Proto-Oncogene Transcription Factor (AID 2282990); details: HepG2, Attagene cis-reporter transcription factor activity; actives raise or lower the signal
Summary of the method: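 After 24 h chemical treatment of HepG2 cells carrying multiplexed cis-regulated reporter constructs, reporter transcripts quantified by RT-PCR and capillary electrophoresis of fluorescent fragments. Gain or loss fitted against DMSO baseline.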

[4] = ATG_NF_kB_CIS: Attagene CIS-FACTORIAL HepG2 Assay for human Nuclear Factor Kappa B (NF-kB) (AID 2282991); details: HepG2 Attagene cis-factorial NF-kB reporter mRNA; actives raise or lower the signal
Summary of the method: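 After 24 h compound incubation, transfected HepG2 cells yield total RNA; reporter cDNA is PCR-amplified, end-labelled with 6-FAM, HpaI-digested and analysed on a genetic analyser. Endogenous factor activity, DMSO-referenced bidirectional fit.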

[5] = ATG_NRF2_ARE_CIS: Attagene CIS-FACTORIAL HepG2 Assay for human Nuclear Factor Erythroid 2 Related Factor 2 (NFR2) response to Antioxidant Response Elements (ARE) (AID 2282992); details: HepG2 Attagene ARE/NRF2 reporter, transcription factor activity; actives raise or lower the signal;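 for AC50: reporter mRNA level measured by RT-PCR and capillary electrophoresis fluorescence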
Summary of the method: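 Readout: reporter mRNA quantified by RT-PCR plus FAM-labelled primer extension, HpaI digestion and capillary electrophoresis, 24 h after dosing transfected HepG2 cells. Gain or loss of signal is fitted bidirectionally against DMSO baseline.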

[6] = ATG_Oct_MLP_CIS: Attagene CIS-FACTORIAL HepG2 Assay for human Octamer-Binding Transcription Factor (Oct) (AID 2282993); details: HepG2 Attagene cis-factorial Oct reporter, mRNA; actives raise or lower the signal
Summary of the method: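 HepG2, transient MRTU transfection, cis promoter elements; 24 h dosing; RT-PCR/CE fluorescence read-out of reporter mRNA; fit both directions vs DMSO.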

[7] = target: Cellular tumor antigen p53 (Homo sapiens) (UniProt P04637); experiment: ATG_p53_CIS: Attagene CIS-FACTORIAL HepG2 Assay for human p53 Transcription Factor (AID 2282994); details: HepG2 p53 cis-element reporter, Attagene mRNA; actives raise or lower the signal
Summary of the method: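 Read-out: reporter mRNA by RT-PCR plus capillary electrophoresis with fluorescence detection. Human HepG2 liver cells carried transfected multi-reporter cis-element constructs, dosed 24 h. Gain or loss of signal fitted bidirectionally against DMSO control.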

[8] = BSK_3C_TissueFactor: BioMAP Diversity Plus: 3C Assay for Tissue Factor Biomarker Activity (AID 2282997); details: BioMAP 3C HUVEC, tissue factor biomarker readout; actives raise or lower the signal
Summary of the method: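 After a 24 h chemical exposure of primary human umbilical vein endothelial cells, Tissue Factor levels were quantified by ELISA.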

[9] = BSK_3C_uPAR: BioMAP Diversity Plus: 3C Assay for Urokinase-type plasminogen activator receptor (uPAR) Biomarker Activity (AID 2282998); details: BioMAP 3C HUVEC, uPAR biomarker ELISA; actives raise or lower the signal
Summary of the method: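 A multiplexed primary-cell system built on human umbilical vein endothelium was used, with chemical present for 24 h before reading. Cell-surface uPAR was detected by ELISA; signal change in either direction counted against DMSO.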

[10] = BSK_3C_VCAM1: BioMAP Diversity Plus: 3C Assay for Vascular cell adhesion molecule 1 (VCAM1) Biomarker Activity (AID 2282999); details: BioMAP 3C HUVEC, VCAM1 ELISA, cytokine-stimulated; actives raise or lower the signal
Summary of the method: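 Activity fitted in both directions relative to DMSO, with ELISA measurement of the surface marker on primary HUVEC (3C) at 24 h post-treatment; parallel SRB staining (0.1% SRB, TCA-fixed, 560 nm) flagged overt cytotoxicity.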

[11] = BSK_4H_Eotaxin3: BioMAP Diversity Plus: 4H Assay for Eotaxin 3 Biomarker Activity (AID 2283000); details: primary human endothelial cells (HUVEC); actives raise or lower the signal
Summary of the method: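 Chemicals were added to human umbilical vein endothelium cultures, and Eotaxin-3 was quantified by ELISA at 24 h. Values were derived by bidirectional fitting with DMSO serving as negative control and activity baseline.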

[12] = target: human Peroxisome Proliferator-activated Receptor alpha (PPARa), PPARA (gene 5465) (UniProt Q07869); experiment: ATG_PPARa_TRANS: Attagene TRANS-FACTORIAL HepG2 Assay for human Peroxisome Proliferator-activated Receptor alpha (PPARa) (AID 2283001; active = hit-call score of the fitted dose curve at least 0.9, where 1 is the maximum)
Summary of the method: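 Reporter transcripts quantified by RT-PCR plus capillary electrophoresis after 24 h treatment, fitted upward relative to DMSO. Cells: human HepG2 transiently carrying multiple GAL4-UAS reporter units driven by NR-Gal4 chimeras.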

[13] = target: human Retinoic Acid Receptor beta (RARb), RARB (gene 5915) (UniProt P10826); experiment: ATG_RARb_TRANS: Attagene TRANS-FACTORIAL HepG2 Assay for human Retinoic Acid Receptor beta (AID 2283004; active = hit-call score of the fitted dose curve at least 0.9, where 1 is the maximum)
Summary of the method: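 Transient transfection of HepG2 with multiple reporter units → chemical dosing, 24 h → total RNA isolation → RT with oligo(dT) → reporter-specific PCR, 6-FAM primer extension, HpaI digest → capillary electrophoresis. Positive direction vs DMSO control.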

[14] = target: Retinoic acid receptor alpha (Homo sapiens) (UniProt P10276); experiment: ATG_RARa_TRANS: Attagene TRANS-FACTORIAL HepG2 Assay for human Retinoic Acid Receptor alpha (RARa) (AID 2283005; active = hit-call score of the fitted dose curve at least 0.9, where 1 is the maximum;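 for AC50: potency for increased reporter signal meaning RARa activation over DMSO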)
Summary of the method: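 Reporter transcripts, measured by RT-PCR with fluorescent labeling and capillary electrophoresis after 24 h dosing, reflect activity of an exogenous human RARa–GAL4 fusion in transiently transfected HepG2. Fitted for increase relative to DMSO.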

[15] = target: Peroxisome proliferator-activated receptor gamma (Homo sapiens) (UniProt P37231); experiment: ATG_PPARg_TRANS: Attagene TRANS-FACTORIAL HepG2 Assay for human Peroxisome Proliferator-activated Receptor-gamma (PPARg) (AID 2283007; active = hit-call score of the fitted dose curve at least 0.9, where 1 is the maximum)
Summary of the method: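 Liver-derived HepG2 cells expressing an exogenous NR-Gal4 chimera alongside GAL4-UAS reporter genes; 24 h exposure. Fluorescence of reporter RT-PCR products, separated by capillary electrophoresis, gives mRNA induction relative to DMSO.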

[16] = target: Nuclear receptor subfamily 1 group I member 2 (Homo sapiens) (UniProt O75469); experiment: ATG_PXR_TRANS: Attagene TRANS-FACTORIAL HepG2 Assay for human Pregnane X Receptor (PXR) (AID 2283008; active = hit-call score of the fitted dose curve at least 0.9, where 1 is the maximum)
Summary of the method: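 Trans-factorial format: exogenous NR-Gal4 fusion activity, not endogenous factor, in transfected human HepG2 liver cells. After 24 h dosing, RNA isolated, reverse-transcribed, amplified and resolved by capillary electrophoresis; induction scored versus DMSO.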

[17] = target: human Retinoic Acid Receptor gamma (RARg), RARG (gene 5916) (UniProt P13631); experiment: ATG_RARg_TRANS: Attagene TRANS-FACTORIAL HepG2 Assay for human Retinoic Acid Receptor gamma (RARg) (AID 2283009; active = hit-call score of the fitted dose curve at least 0.9, where 1 is the maximum)
Summary of the method: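 TRANS format measured activity of exogenous NR-GAL4 fusion (RARg) in transfected HepG2 liver cells after 24 h dosing. Induced reporter RNA was detected by RT-PCR/capillary electrophoresis fluorescence, analysed in the positive direction against DMSO.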

[18] = target: human Peroxisome Proliferator-activated Receptor delta (PPARd), PPARD (gene 5467) (UniProt Q03181); experiment: ATG_PPARd_TRANS: Attagene TRANS-FACTORIAL HepG2 Assay for human Peroxisome Proliferator-activated Receptor delta (PPARd) (AID 2283002; active = hit-call score of the fitted dose curve at least 0.9, where 1 is the maximum)
Summary of the method: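 Read-out is induced reporter mRNA, quantified by RT-PCR with fluorescent labelling and capillary electrophoresis after 24 h dosing. Cells are HepG2 transiently carrying multiple GAL4-UAS reporter units driven by exogenous NR-GAL4 chimeras; DMSO serves as baseline.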

[19] = read-out: Intercellular Adhesion Molecule 1 (ICAM1), ICAM1 (gene 3383); experiment: BSK_3C_ICAM1: BioMAP Diversity Plus: 3C Assay for Intercellular Adhesion Molecule 1 (ICAM1) Biomarker Activity (AID 2283003); details: primary human endothelial cells (HUVEC); actives raise or lower the signal
Summary of the method: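 Chemicals are dosed onto primary human umbilical vein endothelium (3C system). After 24 h, ICAM-1 is measured by ELISA, and responses are fitted bidirectionally relative to DMSO.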

[20] = BSK_3C_Proliferation: Cell Proliferation Assessment in the BioMAP Diversity Plus: 3C Assay (AID 2283006); details: primary human endothelial cells (HUVEC)
Summary of the method: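 Cells (human umbilical vein endothelial, sub-confluent) receive test chemical; after 48 h they are fixed in 10% trichloroacetic acid, stained with 0.1% SRB and read at 560 nm. Activity is referenced to DMSO, fitting increases and decreases.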

Measured: AC50

Nuclear receptor subfamily 1 group I member 2 (Homo sapiens), sequence (O75469 whole entry, looked up, the tested form may be a part): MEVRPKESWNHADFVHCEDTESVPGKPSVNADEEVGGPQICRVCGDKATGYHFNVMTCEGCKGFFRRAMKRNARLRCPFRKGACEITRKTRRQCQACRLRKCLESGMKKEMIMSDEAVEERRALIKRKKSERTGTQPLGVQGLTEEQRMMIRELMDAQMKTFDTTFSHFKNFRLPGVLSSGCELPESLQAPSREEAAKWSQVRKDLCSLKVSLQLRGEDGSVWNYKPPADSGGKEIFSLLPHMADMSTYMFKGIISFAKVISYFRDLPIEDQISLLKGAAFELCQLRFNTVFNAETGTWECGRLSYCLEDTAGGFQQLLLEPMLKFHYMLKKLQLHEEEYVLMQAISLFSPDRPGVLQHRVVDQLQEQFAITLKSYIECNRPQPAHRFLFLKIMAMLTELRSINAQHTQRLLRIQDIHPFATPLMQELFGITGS
Nuclear respiratory factor 1 (Homo sapiens), sequence (Q16656 whole entry, looked up): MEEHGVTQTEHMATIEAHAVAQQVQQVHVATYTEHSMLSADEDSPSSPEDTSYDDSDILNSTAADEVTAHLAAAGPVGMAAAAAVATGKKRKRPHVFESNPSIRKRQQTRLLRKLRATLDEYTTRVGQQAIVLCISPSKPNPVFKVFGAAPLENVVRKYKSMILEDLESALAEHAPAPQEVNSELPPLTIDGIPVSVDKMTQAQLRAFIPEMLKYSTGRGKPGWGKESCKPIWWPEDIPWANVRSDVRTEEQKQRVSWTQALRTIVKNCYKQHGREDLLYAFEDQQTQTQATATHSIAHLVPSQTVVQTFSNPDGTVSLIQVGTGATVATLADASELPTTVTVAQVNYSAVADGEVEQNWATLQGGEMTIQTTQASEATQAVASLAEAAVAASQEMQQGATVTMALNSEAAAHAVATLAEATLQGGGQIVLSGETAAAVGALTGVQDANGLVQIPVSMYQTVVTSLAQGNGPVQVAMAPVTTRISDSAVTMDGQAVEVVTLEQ
human Retinoic Acid Receptor gamma (RARg), RARG (gene 5916), sequence (P13631 whole entry, looked up, the tested form may be a part): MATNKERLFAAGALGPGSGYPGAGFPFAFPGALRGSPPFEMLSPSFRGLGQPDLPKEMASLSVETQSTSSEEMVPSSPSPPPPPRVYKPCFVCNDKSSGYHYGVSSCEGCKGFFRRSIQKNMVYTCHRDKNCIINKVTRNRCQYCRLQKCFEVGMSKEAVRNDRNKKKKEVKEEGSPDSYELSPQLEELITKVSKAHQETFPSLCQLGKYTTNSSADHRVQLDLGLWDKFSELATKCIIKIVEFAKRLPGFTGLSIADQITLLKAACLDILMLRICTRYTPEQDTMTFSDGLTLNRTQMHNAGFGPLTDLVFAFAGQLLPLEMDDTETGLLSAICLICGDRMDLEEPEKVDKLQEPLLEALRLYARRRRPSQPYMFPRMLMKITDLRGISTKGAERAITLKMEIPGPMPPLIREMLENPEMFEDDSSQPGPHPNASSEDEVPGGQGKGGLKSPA
Retinoic acid receptor alpha (Homo sapiens), sequence (P10276 whole entry, looked up, the tested form may be a part): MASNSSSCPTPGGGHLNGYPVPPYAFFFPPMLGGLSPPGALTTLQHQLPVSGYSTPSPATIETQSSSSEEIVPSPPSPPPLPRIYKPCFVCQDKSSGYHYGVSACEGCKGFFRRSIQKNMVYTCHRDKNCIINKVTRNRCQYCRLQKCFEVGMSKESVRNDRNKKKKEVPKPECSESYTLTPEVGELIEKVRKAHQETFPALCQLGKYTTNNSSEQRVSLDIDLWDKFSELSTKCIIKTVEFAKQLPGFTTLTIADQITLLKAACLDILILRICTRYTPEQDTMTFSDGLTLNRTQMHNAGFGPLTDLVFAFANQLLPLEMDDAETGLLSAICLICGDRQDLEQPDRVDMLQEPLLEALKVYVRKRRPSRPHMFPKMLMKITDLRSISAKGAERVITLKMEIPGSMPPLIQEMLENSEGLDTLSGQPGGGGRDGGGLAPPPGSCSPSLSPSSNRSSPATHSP
human Peroxisome Proliferator-activated Receptor delta (PPARd), PPARD (gene 5467), sequence (Q03181 whole entry, looked up, the tested form may be a part): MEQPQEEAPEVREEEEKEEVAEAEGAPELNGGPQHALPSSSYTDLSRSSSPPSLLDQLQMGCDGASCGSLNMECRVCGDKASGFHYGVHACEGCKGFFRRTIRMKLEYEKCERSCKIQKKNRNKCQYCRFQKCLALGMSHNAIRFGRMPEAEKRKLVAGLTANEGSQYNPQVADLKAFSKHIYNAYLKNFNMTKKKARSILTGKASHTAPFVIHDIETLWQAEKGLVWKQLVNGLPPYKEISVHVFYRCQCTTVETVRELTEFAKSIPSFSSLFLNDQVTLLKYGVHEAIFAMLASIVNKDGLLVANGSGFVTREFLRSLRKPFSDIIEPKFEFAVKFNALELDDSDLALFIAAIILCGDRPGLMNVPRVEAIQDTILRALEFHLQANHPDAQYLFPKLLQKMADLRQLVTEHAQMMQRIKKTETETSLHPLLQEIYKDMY
human Peroxisome Proliferator-activated Receptor alpha (PPARa), PPARA (gene 5465), sequence (Q07869 whole entry, looked up, the tested form may be a part): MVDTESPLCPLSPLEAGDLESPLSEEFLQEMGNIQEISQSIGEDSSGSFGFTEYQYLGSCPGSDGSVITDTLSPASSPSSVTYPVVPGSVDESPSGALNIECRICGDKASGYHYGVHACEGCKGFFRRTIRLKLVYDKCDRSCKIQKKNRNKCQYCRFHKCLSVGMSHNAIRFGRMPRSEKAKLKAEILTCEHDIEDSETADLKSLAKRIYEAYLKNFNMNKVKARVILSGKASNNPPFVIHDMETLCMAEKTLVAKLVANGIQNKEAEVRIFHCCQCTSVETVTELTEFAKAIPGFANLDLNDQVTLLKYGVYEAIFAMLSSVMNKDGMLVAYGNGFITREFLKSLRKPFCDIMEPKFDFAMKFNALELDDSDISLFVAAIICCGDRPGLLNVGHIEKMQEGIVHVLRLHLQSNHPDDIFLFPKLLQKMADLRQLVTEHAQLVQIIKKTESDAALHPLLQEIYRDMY
Myc proto-oncogene protein (Homo sapiens), sequence (P01106 whole entry, looked up, the tested form may be a part): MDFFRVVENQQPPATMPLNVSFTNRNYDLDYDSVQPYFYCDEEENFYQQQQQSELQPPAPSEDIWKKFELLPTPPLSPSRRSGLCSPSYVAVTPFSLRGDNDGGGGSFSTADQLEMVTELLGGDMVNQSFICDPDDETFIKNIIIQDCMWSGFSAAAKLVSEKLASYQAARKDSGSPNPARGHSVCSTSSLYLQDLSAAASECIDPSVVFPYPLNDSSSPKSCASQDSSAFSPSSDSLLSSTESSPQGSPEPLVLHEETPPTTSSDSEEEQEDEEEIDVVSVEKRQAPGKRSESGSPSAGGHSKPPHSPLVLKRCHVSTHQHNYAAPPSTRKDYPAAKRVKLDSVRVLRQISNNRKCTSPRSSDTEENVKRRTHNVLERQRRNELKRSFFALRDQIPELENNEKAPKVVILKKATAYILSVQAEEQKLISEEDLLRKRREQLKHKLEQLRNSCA
Peroxisome proliferator-activated receptor gamma (Homo sapiens), sequence (P37231 whole entry, looked up, the tested form may be a part): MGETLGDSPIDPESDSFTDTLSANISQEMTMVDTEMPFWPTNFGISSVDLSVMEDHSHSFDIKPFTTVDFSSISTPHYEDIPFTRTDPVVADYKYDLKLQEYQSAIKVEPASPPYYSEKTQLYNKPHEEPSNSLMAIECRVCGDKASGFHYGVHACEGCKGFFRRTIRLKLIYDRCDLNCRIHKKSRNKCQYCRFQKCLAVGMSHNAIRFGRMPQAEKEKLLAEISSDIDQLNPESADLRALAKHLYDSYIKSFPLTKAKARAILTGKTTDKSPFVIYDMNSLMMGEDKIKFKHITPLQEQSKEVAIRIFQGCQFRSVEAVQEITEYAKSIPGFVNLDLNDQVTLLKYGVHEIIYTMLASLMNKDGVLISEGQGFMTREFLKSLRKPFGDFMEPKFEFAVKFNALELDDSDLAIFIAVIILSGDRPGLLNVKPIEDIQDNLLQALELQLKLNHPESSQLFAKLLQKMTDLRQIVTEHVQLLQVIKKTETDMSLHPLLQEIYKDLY
Cellular tumor antigen p53 (Homo sapiens), sequence (P04637 whole entry, looked up): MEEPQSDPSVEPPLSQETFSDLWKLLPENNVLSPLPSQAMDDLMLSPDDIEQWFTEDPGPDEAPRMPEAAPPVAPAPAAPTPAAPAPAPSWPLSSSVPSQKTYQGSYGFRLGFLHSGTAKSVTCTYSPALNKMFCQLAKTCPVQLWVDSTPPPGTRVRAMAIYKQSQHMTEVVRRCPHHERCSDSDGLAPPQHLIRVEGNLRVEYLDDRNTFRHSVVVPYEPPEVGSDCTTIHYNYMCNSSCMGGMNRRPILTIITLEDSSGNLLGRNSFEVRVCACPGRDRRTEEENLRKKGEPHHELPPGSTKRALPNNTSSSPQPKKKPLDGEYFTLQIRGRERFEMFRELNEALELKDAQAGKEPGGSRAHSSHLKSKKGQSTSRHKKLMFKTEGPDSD
human Retinoic Acid Receptor beta (RARb), RARB (gene 5915), sequence (P10826 whole entry, looked up): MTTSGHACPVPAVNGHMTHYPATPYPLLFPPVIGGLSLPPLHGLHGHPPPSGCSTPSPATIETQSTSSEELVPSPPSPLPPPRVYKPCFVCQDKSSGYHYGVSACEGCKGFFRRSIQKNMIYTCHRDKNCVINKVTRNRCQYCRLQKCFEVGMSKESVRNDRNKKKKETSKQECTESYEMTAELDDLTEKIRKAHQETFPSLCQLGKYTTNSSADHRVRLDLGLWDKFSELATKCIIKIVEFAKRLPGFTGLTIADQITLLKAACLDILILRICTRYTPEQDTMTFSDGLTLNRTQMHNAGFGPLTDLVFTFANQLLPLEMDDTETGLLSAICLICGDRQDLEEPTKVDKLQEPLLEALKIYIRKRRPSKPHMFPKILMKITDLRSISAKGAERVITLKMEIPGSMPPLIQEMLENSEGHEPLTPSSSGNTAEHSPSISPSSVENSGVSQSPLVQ

CCCSP(=O)(OCC)Oc1ccc(Br)cc1Cl (stereo not drawn)
active: [5] 2.73 µM | [6] 2.03 µM
not listed: [18] | [19] | [20]
inactive: all other assays above

CCOC(=O)CC(SP(=O)(OC)OC)C(=O)OCC (stereo not drawn)
active: [5] 21.9 µM | [15] 28.7 µM
not listed: [14] | [16]
inactive: all other assays above

CCCCOC(=O)[C@@H](C)Oc1ccc(Oc2ccc(C#N)cc2F)cc1
not listed: [13] | [14] | [17] | [19]
inactive: all other assays above

CNC(=O)ON=C(C)SC
not listed: [13] | [14] | [17]
inactive: all other assays above

CCOP(=S)(OCC)Oc1cc(C)nc(C(C)C)n1
active: [5] 15.9 µM | [15] 50 µM
not listed: [12] | [13] | [14] | [17] | [20]
inactive: all other assays above

Nc1nc(N)nc(NC2CC2)n1
not listed: [15] | [19] | [20]
inactive: all other assays above

FC(F)C(F)(F)OCC(Cn1cncn1)c1ccc(Cl)cc1Cl (stereo not drawn)
active: [1] 39.5 µM | [5] 35.9 µM | [6] 46.5 µM | [9] 36.7 µM | [11] 28.4 µM | [14] 13.2 µM
not listed: [12] | [20]
inactive: all other assays above
